Results filed as inconclusive are left out. Active and inactive are the calls of the source. Calls come from the whole dose curve; as a rule, active = well fitted activation curve with a large enough effect in the signal ratio, with a control signal flat; inconclusive = small, poorly fitted or top-dose-only effect, or a change in a side signal; inactive = flat fitted curve, though single readings scatter; the % refers to the signal ratio.
What follows are compounds tested against Thyrotropin receptor (Homo sapiens) (UniProt P16473) (assay: Secondary Concentration-Response Assay for Agonists of the Thyroid Stimulating Hormone Receptor: HTRF Activity Detection). Conditions: HEK293-TSHR cells, cAMP HTRF ratio, 30 min; series mostly up to 91.7 µM; activation: at the top concentration.
Summary of the method: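 Orthogonal confirmation in a separate TSHR-transfected HEK 293 line: cells in medium with 10 % FCS and 100 uM RO 20-1724 got compound for 30 min at room temperature. cAMP was measured by HTRF (d2-cAMP/anti-cAMP antibody), 615/660 nm emission.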
Potency is the fitted concentration of half-maximal effect.
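Throughout, for activation: HEK 293 cells stably expressing human TSHR with RO 20-1724 phosphodiesterase inhibitor; % of control where 0% means no effect.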

Thyrotropin receptor (Homo sapiens), sequence (P16473 whole entry, looked up): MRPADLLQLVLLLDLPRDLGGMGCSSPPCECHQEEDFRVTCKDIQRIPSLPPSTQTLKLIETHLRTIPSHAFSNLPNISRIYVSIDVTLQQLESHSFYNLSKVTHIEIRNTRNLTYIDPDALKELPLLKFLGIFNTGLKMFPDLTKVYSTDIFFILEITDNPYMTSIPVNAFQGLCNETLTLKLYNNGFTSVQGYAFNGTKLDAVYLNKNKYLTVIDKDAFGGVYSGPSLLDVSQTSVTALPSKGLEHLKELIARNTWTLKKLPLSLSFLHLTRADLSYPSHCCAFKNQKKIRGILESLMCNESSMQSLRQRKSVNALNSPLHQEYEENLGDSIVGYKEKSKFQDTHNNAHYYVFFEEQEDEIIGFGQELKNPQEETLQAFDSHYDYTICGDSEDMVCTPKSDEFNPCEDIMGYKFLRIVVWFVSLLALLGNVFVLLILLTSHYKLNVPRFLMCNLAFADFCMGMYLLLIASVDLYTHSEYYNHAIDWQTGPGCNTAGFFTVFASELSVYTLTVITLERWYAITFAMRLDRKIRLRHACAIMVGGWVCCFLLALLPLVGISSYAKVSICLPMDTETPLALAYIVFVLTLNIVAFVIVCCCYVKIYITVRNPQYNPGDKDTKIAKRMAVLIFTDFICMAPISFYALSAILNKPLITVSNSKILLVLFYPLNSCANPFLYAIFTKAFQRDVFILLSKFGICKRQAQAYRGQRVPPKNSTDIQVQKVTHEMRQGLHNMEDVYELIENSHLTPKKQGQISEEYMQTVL

activation, inactive:
Cc1nn(C)c(C)c1S(=O)(=O)N(CC(=O)Nc1ccccn1)c1ccc(C(C)C)cc1 -0.155% [at 0.00035 µM]
COc1ccc(C2Nc3ccccc3C(=O)N2Cc2ccccc2)cc1COc1ccc([N+](=O)[O-])cc1 (stereo unspecified) 1.19%
O=C1CC(c2ccco2)CC2=C1C(c1cccnc1)n1nc(C(F)(F)F)nc1N2 (stereo unspecified) 8.86%
COc1ccc(C2Nc3ccccc3C(=O)N2Cc2ccc(C(F)(F)F)cc2)cc1COc1ccc(NC(C)=O)cc1 (stereo unspecified) 21.4%
COc1ccc(-c2ccc(-c3noc(C)n3)c(OC)n2)cc1 -0.214% [at 0.00035 µM]
O=C(c1cc(Br)ccc1O)N(Cc1ccco1)Cc1cccs1 6.91%
O=C(CN(Cc1ccc(F)cc1)S(=O)(=O)c1ccccc1)N1CCCCC1 0.34% [at 0.00035 µM]
COc1ccc(CNCc2ccccc2)cc1COc1ccc(NC(C)=O)cc1 8.06%
COc1ccc(C2Nc3ccccc3C(=O)N2Cc2ccccc2)cc1COc1ccc(Cl)cc1 (stereo unspecified) 15.5%
COc1cccc(OCc2cc(C3Nc4ccccc4C(=O)N3Cc3ccccc3)ccc2OC)c1 (stereo unspecified) 1.17%
Cc1ccc(C2Nc3ccccc3C(=O)N2Cc2ccco2)cc1 (stereo unspecified) 0.603%
COc1ccc2c(c1OC)C(=O)N1c3ccccc3C(=O)N(c3ccccc3F)C21 (stereo unspecified) 2.15%
COc1ccc(N2C(=O)c3ccccc3NC2c2ccc(OC)c(COc3ccc(NC(C)=O)cc3)c2)cc1 (stereo unspecified) 3.72%
COc1ccc(C2Nc3ccccc3C(=O)N2Cc2ccco2)cc1COc1ccc([N+](=O)[O-])c(C)c1 (stereo unspecified) 1.82%
CCOC(=O)N1CCC(NC(=O)c2ccc(CNS(=O)(=O)c3ccc(F)cc3)cc2)CC1 0.984% [at 0.00035 µM]
CCCN1C(=O)c2ccccc2NC1c1ccc(OC)c(COc2cccc(C)c2C)c1 (stereo unspecified) 1.8%
COc1cc(C2Nc3ccccc3C(=O)N2Cc2ccccc2)ccc1OCc1ccccc1 (stereo unspecified) 1.28%
COc1ccc(O)c(C2Nc3ccccc3C(=O)N2Cc2ccccc2)c1 (stereo unspecified) 4.83%
O=C1c2ccccc2NC(c2ccc3c(c2)OCO3)N1Cc1ccco1 (stereo unspecified) 1.3%
COc1cccc(C(c2nnnn2Cc2ccccc2)N2CCN(C(=O)c3ccco3)CC2)c1OC (stereo unspecified) 0.497% [at 0.00035 µM]
COc1ccc(CN(Cc2ccccc2)C(=O)c2ccccc2O)cc1 27%
COc1ccc(CN(Cc2ccccc2)C(=O)c2ccc(NC(C)=O)cc2)cc1COc1ccc(NC(C)=O)cc1 12.9%
CCC(=O)Nc1ccc(OCc2cc(C3Nc4ccccc4C(=O)N3Cc3ccccc3)ccc2OC)cc1 (stereo unspecified) 28%
COc1ccc(C2Nc3ccccc3C(=O)N2Cc2ccco2)cc1COc1ccc([N+](=O)[O-])cc1 (stereo unspecified) 0.732%
CN(Cc1ccco1)C(=O)Cn1c(=O)oc2cc(S(=O)(=O)NCc3ccccc3)ccc21 0.961% [at 0.00035 µM]
COc1ccc(C2Nc3ccccc3C(=O)N2CCCN(C)C)cc1COc1ccc(NC(C)=O)cc1 (stereo unspecified) 2.95%
COc1ccc2c(c1OC)C(=O)N1c3ccccc3C(=O)N(c3ccccc3)C21 (stereo unspecified) 0.932%
CCN(CC)CCN1C(=O)c2ccccc2NC1c1cc(OC)c(OC)c(OC)c1 (stereo unspecified) 0.196%
COc1ccc(C2Nc3ccccc3C(=O)N2Cc2ccccc2Cl)cc1COc1ccc(NC(C)=O)cc1 (stereo unspecified) 10.2%
COc1ccc(/C=C2/C(=O)NC(=O)N(Cc3ccco3)C2=O)cc1COc1ccc(NC(C)=O)cc1 1.65%
NC(=O)c1nsc(C(=O)N(CC(=O)NC2CCCC2)Cc2ccc3c(c2)OCO3)c1N 0.815%
CC(NC(=O)COC(=O)c1ccco1)C12CC3CC(CC(C3)C1)C2 (stereo unspecified) 0.512%

Potency, inactive:
O=C1c2ccccc2NC(c2ccccc2)N1Cc1ccco1 (stereo unspecified)

Potency, active:
COc1ccc(-c2nc3ccccc3c(=O)n2Cc2ccco2)cc1COc1ccc(NC(C)=O)cc1 17.8 µM
COc1ccc(C(=O)N(Cc2ccccc2)Cc2ccco2)c(O)c1 15.8 µM
COc1cccc(CN2C(=O)c3ccccc3NC2c2ccc(OC)c(COc3ccc(NC(C)=O)cc3)c2)c1 (stereo unspecified) 6.31 µM
